Assay results from PubChem BioAssay (NCI).
The panel holds about 79,000 compounds, 15% with a hit somewhere; the sample as a whole holds those more often. Unmarked numbers belong to inactive results. Active and inactive are the calls of the source. No stated cut-off is given here; in the data, active means growth inhibition above about 70%; inactive means the rest.

Experiments:
[1] = NCI Yeast Anticancer Drug Screen. Data for the rad50 strain (AID 155);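 further: 0% = growth of vehicle-only cultures of the same strain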; conditions: S. cerevisiae rad50 strain growth inhibition; at 50.0 µM; active compounds read high
How it was run: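 A DNA repair-deficient yeast mutant serves as the test organism; compound-induced growth inhibition is calculated against vehicle-treated cells.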

[2] = NCI Yeast Anticancer Drug Screen. Data for the mec2-1 strain (AID 157); conditions: S. cerevisiae mec2-1 strain, at 50.0 µM, active compounds read high
How it was run: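 Test agents were screened against the mec2-1 yeast strain, with defined DNA repair or cell cycle alteration. Growth was scored as inhibition against vehicle-only controls.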

[3] = NCI Yeast Anticancer Drug Screen. Data for the sgs1 mgt1 strain (AID 161);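 further: 0% = growth of cultures given vehicle only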; conditions: S. cerevisiae sgs1 mgt1 strain, at 50.0 µM, active compounds read high
How it was run: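 Mutant yeast exposed to compound; growth scored against vehicle-only wells.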

[4] = NCI Yeast Anticancer Drug Screen. Data for the cln2 rad14 strain (AID 165);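 further: 0% = growth equal to vehicle treated cultures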; conditions: S. cerevisiae cln2 rad14 strain, at 50.0 µM, active compounds read high
How it was run: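 Growth of compound-exposed yeast (cln2 rad14 genotype) measured and expressed as inhibition relative to vehicle.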

[5] = NCI Yeast Anticancer Drug Screen. Data for the bub3 strain (AID 167); conditions: S. cerevisiae bub3 mutant strain, at 50.0 µM, active compounds read high
How it was run: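 Inhibition values come from growth of compound-treated mutant yeast normalised to vehicle-treated controls.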

[6] = NCI Yeast Anticancer Drug Screen. Data for the mlh1 rad18 strain (AID 175); conditions: S. cerevisiae mlh1 rad18 strain growth inhibition; at 50.0 µM; active compounds read high
How it was run: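 In this whole-cell yeast screen, a strain with altered DNA damage repair is challenged with compound, and its growth is measured against matched vehicle-treated controls.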

Cc1ccccc1/C=C/C(=O)c1ccccc1
growth inhibition [1]: 45.2%
growth inhibition [2]: 24.6%
growth inhibition [3]: 40.8%
growth inhibition [4]: 1.8%
growth inhibition [5]: 11.4%
growth inhibition [6]: 20%

CCOC(=O)Cc1nc(Cl)c2c(C)c(C)sc2n1
growth inhibition [1]: 29.8%
growth inhibition [2]: 5.6%
growth inhibition [3]: 6.9%
growth inhibition [4]: 20.2%
growth inhibition [5]: 24.9%
growth inhibition [6]: 40.5%

COC(=O)C(Cc1c[nH]c2ccccc12)NP(=O)(O)OCC1OC(n2cc(Br)c(=O)[nH]c2=O)CC1O (centres undefined)
growth inhibition [1]: -34.8%
growth inhibition [2]: -15.4%
growth inhibition [3]: -9.25%
growth inhibition [4]: -12%
growth inhibition [5]: -16.3%
growth inhibition [6]: -10.1%

O=C(O)C1CCc2ccccc2C1 (centres undefined)
growth inhibition [1]: 15.4%
growth inhibition [2]: 4.05%
growth inhibition [3]: 9.85%
growth inhibition [4]: -0.45%
growth inhibition [5]: -2.4%
growth inhibition [6]: 2.95%

O=C(Nc1cccc(C(F)(F)F)c1)OCCOc1ccc(Cl)cc1
growth inhibition [1]: 99.2% (active)
growth inhibition [2]: 99.3% (active)
growth inhibition [3]: 99.2% (active)
growth inhibition [4]: 98% (active)
growth inhibition [5]: 99% (active)
growth inhibition [6]: 98% (active)

N#CC(C(=N/NC(N)=S)/C(=N\NC(N)=S)C(C#N)c1ccccc1)c1ccccc1 (centres undefined)
growth inhibition [1]: -34.5%
growth inhibition [2]: -5.35%
growth inhibition [3]: -30.8%
growth inhibition [4]: -8.25%
growth inhibition [5]: -14.2%
growth inhibition [6]: -15.7%

CC(=O)CC(C)(C)S(=O)(=O)c1ccc(C)cc1
growth inhibition [1]: 4%
growth inhibition [2]: -5.05%
growth inhibition [3]: 24.4%
growth inhibition [4]: -26.4%
growth inhibition [5]: 11.8%
growth inhibition [6]: 5.05%

c1ccc(C2OCC(OC3CCCCO3)CO2)cc1 (centres undefined)
growth inhibition [1]: -0.1%
growth inhibition [2]: -26.5%
growth inhibition [3]: -24.6%
growth inhibition [4]: -5.1%
growth inhibition [5]: -9.45%
growth inhibition [6]: -2.15%

CCOC(=O)C(c1ccccc1)c1ccccc1
growth inhibition [1]: -11.4%
growth inhibition [2]: -26.7%
growth inhibition [3]: -17.6%
growth inhibition [4]: -43.2%
growth inhibition [5]: -12.8%
growth inhibition [6]: -12.2%

CCOC(=O)C1SC(=Nc2ccc(Cl)cc2Cl)N=C1C (centres undefined)
growth inhibition [1]: -0.75%
growth inhibition [2]: -10.3%
growth inhibition [3]: 4.4%
growth inhibition [4]: -19.2%
growth inhibition [5]: -2.85%
growth inhibition [6]: -10.8%

O=[N+]([O-])c1ccc(F)c(Cl)c1
growth inhibition [1]: -10.7%
growth inhibition [2]: -25.1%
growth inhibition [3]: -1.6%
growth inhibition [4]: 4.55%
growth inhibition [5]: 9.3%
growth inhibition [6]: -7.25%

CCc1ccccc1NOC
growth inhibition [1]: 7.65%
growth inhibition [2]: -1.9%
growth inhibition [3]: -1.05%
growth inhibition [4]: -7.15%
growth inhibition [5]: 8.45%
growth inhibition [6]: 9.65%

Cc1cc(C)c(-c2no/c(=N\S(=O)(=O)c3ccc(Cl)cc3)o2)c(C)c1
growth inhibition [1]: -10%
growth inhibition [2]: -4.1%
growth inhibition [3]: 0.75%
growth inhibition [4]: 26%
growth inhibition [5]: -13.1%
growth inhibition [6]: 3.85%

CN1CCN(C(=O)NC2CCCCC2)CC1
growth inhibition [1]: -2.1%
growth inhibition [2]: -10.9%
growth inhibition [3]: 3.35%
growth inhibition [4]: -44.4%
growth inhibition [5]: -8.4%
growth inhibition [6]: -7.6%

CCOC(=O)C12CCCC1(O)N(NC(=O)c1ccccc1)C(C)=C2C(=O)OC (centres undefined)
growth inhibition [1]: 10.8%
growth inhibition [2]: 21.6%
growth inhibition [3]: 6.3%
growth inhibition [4]: -56.5%
growth inhibition [5]: 2.95%
growth inhibition [6]: -10.2%

CCOC(=O)C(NC(=O)CC)(Nc1ccc(S(=O)(=O)Nc2onc(C)c2C)cc1)C(F)(F)F (centres undefined)
growth inhibition [1]: -6.35%
growth inhibition [2]: -15.4%
growth inhibition [3]: -8.85%
growth inhibition [4]: 15.6%
growth inhibition [5]: -6.4%
growth inhibition [6]: -17.4%

COC(=O)C1Cc2cc3c(cc2C1=O)CCC3 (centres undefined)
growth inhibition [1]: -19.2%
growth inhibition [2]: -12.8%
growth inhibition [3]: -2.8%
growth inhibition [4]: 6.75%
growth inhibition [5]: 20.4%
growth inhibition [6]: -5.45%

Cc1c(Cl)ccc([N+](=O)[O-])c1Cl
growth inhibition [1]: 10.7%
growth inhibition [2]: -6.85%
growth inhibition [3]: -3.35%
growth inhibition [4]: 18.3%
growth inhibition [5]: 14.8%
growth inhibition [6]: 29.4%

CC(=O)OCC1OC(n2cnc3c(N)ncnc32)CC1OC(C)=O (centres undefined)
growth inhibition [1]: -1.7%
growth inhibition [2]: -1.75%
growth inhibition [3]: -1.25%
growth inhibition [4]: -47.5%
growth inhibition [5]: 15.5%
growth inhibition [6]: -18.6%
